Measured values as given in ChEMBL document CHEMBL1157539, “Thousands of chemical starting points for antimalarial lead identification” (Nature, 2010).

tested on: Plasmodium falciparum; experiment: GSK_TCMDC: Inhibition of Plasmodium falciparum 3D7 in whole red blood cells, using parasite LDH activity as an index of growth. Test compounds present at 2uM; format: functional

Row | Structure (SMILES) | Inhibition [%]
1 | COc1cc2nc(N3CC(C)N(C(=O)Cc4ccc(-c5ccccc5)cc4)C(C)C3)nc(N)c2cc1OC (stereo not given) | 100
2 | O=C(Nc1ccc(OC2CCN(Cc3ccsc3)C2)c(Cl)c1)c1ccc2ncccc2c1.O=C(O)C(F)(F)F (stereo not given) | 88
3 | O=C(c1cccs1)N1CCN(c2ccc([N+](=O)[O-])c(NC3CC3)c2)CC1 | 100
4 | Cn1c(NCc2cc(F)cc3c2OCOC3)nc2cc(Nc3ccnc(Nc4cccc(CS(C)(=O)=O)c4)n3)ccc21 | 100
5 | Cc1cc(Nc2ccncc2)n2nc(C)c(-c3ccccc3Cl)c2n1 | 99
6 | COc1cc2nc(SCC(C)C)n(CCCn3ccnc3)c(=N)c2cc1OC | 99
7 | CN1CCN(c2ccc(Nc3c4ccccc4nc4ccccc34)cc2)CC1 | 100
8 | COc1cc2nc(-c3ccccc3)nc(N3CCN(C(=O)c4ccco4)CC3)c2cc1OC | 89
9 | COc1cccc(NC(=O)NC2CCN(c3ccnc(Nc4cc(OC)c(OC)c(OC)c4)n3)C2)c1 (stereo not given) | 95
10 | CC[C@H](C)[C@H](NC(=O)[C@H](CC1CCCCC1)[C@H](CC)N(O)C=O)C(=O)Nc1ccccn1 | 96
11 | Cc1ccc(NC(=O)N2CCCN(CCCCCNC(=O)/C=C/c3ccc(Cl)c(Cl)c3)CC2)cc1C | 100
12 | CS(=O)(=O)c1ccc(CNCc2ccc(-c3ccc(-c4nc5cc(F)ccc5[nH]4)s3)cc2)cc1.O=C(O)C(F)(F)F | 100
13 | Cc1cc(N[C@@H](CC(C)C)C(=O)NCCOc2ccccc2)nc(NCC2CCCCC2)n1.O=C(O)C(F)(F)F | 97
14 | COc1ccccc1CCNC(=O)c1cnc(N2CCN(c3ccncc3)CC2)c(Cl)c1.O=C(O)C(F)(F)F | 98
15 | CCC(C)NS(=O)(=O)c1ccc2nc(Nc3ccc(C)c(Cl)c3)n(C(C)C(C)C)c2c1 (stereo not given) | 98
16 | Cc1ccc(CN2CCCN(Cc3cccc(NC(=O)c4cc5ccccc5s4)c3)CC2)cc1.O=C(O)C(F)(F)F | 87
17 | Cl.O=c1cc(NCCCNCc2ccc(C(F)(F)F)s2)[nH]c2ccccc12 | 99
18 | COc1ccc(C[C@H](N)C(=O)N[C@H]2[C@@H](O)[C@H](n3cnc4c(N(C)C)ncnc43)O[C@@H]2CO)cc1 [PUROMYCIN] | 100
19 | COc1ccc(Cl)cc1NC(=O)C(C)N1CCN(S(=O)(=O)c2ccccc2F)CC1 (stereo not given) | 93
20 | NCCCNc1ccnc2cc(Cl)ccc12 | 100

Row | Structure (SMILES) | Inhibition [%]
21 | CC(=O)Nc1cccc(C(=O)Nc2ccc(-c3cccc(-c4nc5cc(F)ccc5[nH]4)c3)cc2)c1 | 96
22 | Cl.Oc1ccc(Nc2nc(NCC3CCCO3)c3ccccc3n2)cc1 (stereo not given) | 100
23 | CCOc1cc(C(=O)Nc2ccc3nc(N(CC)CC)cc(C)c3c2)cc(OCC)c1OCC | 98
24 | Clc1ccc(OCc2ccccc2)c(-c2nc(-c3nc4ccc(Cl)cc4[nH]3)cs2)c1 | 99
25 | Br.COc1cc(OCCCCCCON2C(=N)N=C(N)NC2(C)C)cc(OC)c1OC | 94
26 | Cc1cc(N[C@@H](Cc2ccccc2)C(=O)NCc2cccc(F)c2)nc(NCCc2cccnc2)n1.O=C(O)C(F)(F)F | 92
27 | C=CCn1c(Sc2ccc(C#N)c([N+](=O)[O-])c2)nnc1-c1cc(OC)cc(OC)c1 | 96
28 | COc1cc(F)c2nccc([C@@H](O)CN3CCC(NCc4ccc5c(n4)NC(=O)CS5)CC3)c2c1 | 100
29 | O=C(N[C@@H](CC1CCCCC1)C(=O)NCCc1ccc(Cl)c(Cl)c1)c1ccc(O)c(-c2ccc(Cl)c(Cl)c2)c1 | 100
30 | Cc1cccc(-c2nc3cc(NC(=O)c4ccc([N+](=O)[O-])o4)ccc3o2)c1 | 94
31 | CCN(c1ccc(F)cc1)S(=O)(=O)c1cc(Br)cc2c1N(C(=O)C1CC1)CC2 | 88
32 | O=C(O)C(F)(F)F.O=C1CCCN1CCCNCc1ccc(-c2ccc(-c3nc4cc(F)ccc4[nH]3)s2)cc1 | 100
33 | Cn1c(Nc2cc(C(C)(C)C)on2)nc2cc(Nc3ccnc(Nc4ccc(CS(C)(=O)=O)cc4)n3)ccc21 | 100
34 | CCCCCCNC(=O)C1Cc2c([nH]c3ccc(C)cc23)C2(CCN(Cc3ccccc3)CC2)N1 (stereo not given) | 84
35 | COc1cccc(NC(=O)Nc2ccc(C)c(-c3ccc(C(=O)Nc4ccncc4)cc3)c2)c1 | 99
36 | CCCN(C(=O)c1ccccc1C)c1nnc(-c2ccccc2C)s1 | 90
37 | CN(C)CC(O)C(c1ccccc1)c1cccc(Br)c1.Cl (stereo not given) | 98
38 | O=C(Nc1ccc(-c2cccc(-c3nc4cc(C(F)(F)F)ccc4[nH]3)c2)cc1)c1csnn1 | 98
39 | O=C(O)C(F)(F)F.Oc1ccc(CCNc2nc(NCCCOc3ccccc3-c3ccncc3)nc(N3CCNCC3)n2)cc1 | 96
40 | CC(CN(C)C)C(=O)Nc1ccc(-c2cccc(-c3nc4ccccc4[nH]3)c2)cc1 (stereo not given) | 99
